Among all 340,000 compounds or so, about 2,100 (0.62%) were called active.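 How the source made its calls: active means first-screen hits whose inhibition reached a set limit at any dose in the follow-up dose series; inconclusive means inhibition above the set first-screen limit but never retested; inactive means the rest.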 The list is a sample of the results. Potency and affinity values are given separately.
target: Rac GTPase-activating protein 1 (Homo sapiens) (UniProt Q9H0H5); test: MgcRacGAP GTPase-activating activity inhibitors, confirmation, biochemical, ADP Hunter fluorescence, primary and confirmatory (AID 624330); details: MgcRacGAP-stimulated Rac1 GTP hydrolysis, at 30 µM, hits give high values, GST-tagged Rac1 F28L mutant substrate;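 further: fluorescence reports GDP produced by GAP-driven GTP hydrolysis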
Sequence (Q9H0H5 whole entry, looked up): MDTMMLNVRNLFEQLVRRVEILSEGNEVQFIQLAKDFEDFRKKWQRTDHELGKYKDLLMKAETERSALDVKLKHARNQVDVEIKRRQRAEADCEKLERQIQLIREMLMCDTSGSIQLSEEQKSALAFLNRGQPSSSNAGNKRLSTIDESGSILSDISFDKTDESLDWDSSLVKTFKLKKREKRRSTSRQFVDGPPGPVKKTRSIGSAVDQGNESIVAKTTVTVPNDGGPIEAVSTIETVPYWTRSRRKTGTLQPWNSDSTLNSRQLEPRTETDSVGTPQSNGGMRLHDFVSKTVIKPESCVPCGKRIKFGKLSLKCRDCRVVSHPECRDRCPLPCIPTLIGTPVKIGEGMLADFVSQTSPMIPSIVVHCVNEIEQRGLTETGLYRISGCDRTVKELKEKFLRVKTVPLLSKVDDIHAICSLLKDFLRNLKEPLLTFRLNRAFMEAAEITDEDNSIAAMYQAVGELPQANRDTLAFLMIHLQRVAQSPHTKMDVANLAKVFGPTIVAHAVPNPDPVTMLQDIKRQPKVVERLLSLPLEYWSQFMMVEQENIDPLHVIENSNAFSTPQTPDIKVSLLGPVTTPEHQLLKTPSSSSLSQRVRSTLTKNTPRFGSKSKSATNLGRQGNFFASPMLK

inhibition, inactive:
CCNC(=S)N(CCc1c(C)[nH]c2ccccc12)Cc1cc(OC)c(OC)c(OC)c1 13.9%
O=C(CSC1=N/C(=C/c2ccc(Cl)c(Cl)c2)C(=O)N1c1ccccc1F)NC1CC1 6.1%
CN(C(=O)COC(=O)COc1ccc2ccccc2c1)c1ccccc1 5.73%
COc1ccc(OC)c(S(=O)(=O)N2CCC(C(=O)N(C)Cc3ccccc3)CC2)c1 13.1%
O=C(O)CCCn1c(=O)[nH]c2ccccc2c1=O 4.27%
CCC(C)n1c(SCc2ccc([N+](=O)[O-])cc2)nc2ccsc2c1=O (stereo not given) 2.36%
CC1CCN(CCCn2c(=S)[nH]c3c(sc4ccc([N+](=O)[O-])cc43)c2=O)CC1 17.7%
CCC(C)n1c(=S)[nH]c2ccccc2c1=O (stereo not given) 5.28%
COc1cccc(-c2cc3nc(C)cc(N4CCN(C(=O)c5ccoc5)CC4)n3n2)c1 13.9%
CCOc1ccc(/C=C(\C#N)C(=O)Nc2ccccn2)cc1 -0.14%
CCc1noc(C)c1C(=O)N1CCCC(N2CCN(c3cccc(Cl)c3)CC2)C1 (stereo not given) 8.33%
C/C(=N\Nc1ccc([N+](=O)[O-])cc1)c1ccc(C#N)cc1 -4.19%
C/C(=N\Nc1ccc([N+](=O)[O-])cc1)c1cccc(N)c1 1.82%
O=C(NCc1ccc(F)cc1)C1CCC(=O)N1C1CCCCC1 (stereo not given) -0.47%
COc1ccc(OC(=O)OCc2ccccc2)cc1 11.7%
Cc1cc(CNC[C@H]2O[C@@H](n3ccc(N)nc3=O)[C@H](O)[C@@H]2O)no1 9.68%
COc1cc2c(cc1CNC[C@H]1O[C@@H](n3ccc(N)nc3=O)[C@H](O)[C@@H]1O)OCO2 6.09%
C=CCNc1nnc(Cc2ccc(F)cc2)c(=O)[nH]1 4.71%
COc1cc2c(cc1NC(=O)c1cccc([N+](=O)[O-])c1)oc1ccccc12 1.77%
c1ccc(CN2CCN(C(c3ccccc3)c3ccccc3)CC2)cc1 16.6%
CN(CC(=O)N1CCN(Cc2ccccc2)CC1)S(=O)(=O)c1ccc(F)cc1 -3.86%
O=C(c1ccc(F)cc1)N1CCN(Cc2ccccc2)CC1 7.84%
OC(CN1CCN(Cc2ccccc2)CC1)c1ccc(F)cc1 (stereo not given) -1.4%
COc1ccccc1C1CCN(C(=O)c2cnn(-c3ccccc3)c2C)CC1 12.4%
O=C(Nc1ccc([N+](=O)[O-])cc1NC(=O)c1ccccc1)c1ccccc1 2.42%
CCC(=O)Nc1ccccc1N1CCN(c2ccc(F)cc2)CC1 2.63%
CCSc1nc2ccc(N3C(=O)C4C5C=CC(C5)C4C3=O)cc2s1 (stereo not given) -1.62%
CN1CCC(=O)N([C@H](CSc2ccc(Br)cc2)Cc2ccccc2)CC1 1.09%
COc1cc(OC)cc(C(=O)N2CCN(S(=O)(=O)c3ccc4c(c3)OCCO4)CC2)c1 9.94%
C/C(=N\Nc1ccc(S(=O)(=O)N2CCCCC2)cn1)c1cccc(Br)c1 3.57%
COc1cccc(/C(C)=N/Nc2ccc(S(=O)(=O)N3CCCCC3)cn2)c1 7.29%
CC(C)(C)OC(=O)NCCCC[C@H](NC(=O)c1nc[nH]c1C(=O)NC(c1ccccc1)c1ccccc1)C(=O)OC(C)(C)C 2.03%
CCN(C(=O)COC(=O)c1cccc(-n2cnnn2)c1)C1CCCCC1 11.8%
Cc1sc2ncn(CC(=O)N3CCN(c4ccccc4F)CC3)c(=O)c2c1S(=O)(=O)N1CCOCC1 2.91%
Cc1cc([N+](=O)[O-])ccc1N -7.8%
COc1cc(Br)c(Br)cc1N -1.7%
Cc1ccc2c(N)c(C)ccc2c1 12.7%
Cc1ccc(C)c(N)c1 6.49%
Cc1cc(Cc2ccc(N)c(C)c2)ccc1N 4.21%
COc1ccc(-c2nnc(N)s2)cc1OC 5.29%
COc1cc([N+](=O)[O-])ccc1N 0.84%
COc1cc(NC(N)=S)c(OC)cc1Cl 10.5%
O=C(CSc1nccc(=O)[nH]1)NN(c1ccccc1)c1ccccc1 11.2%
O=C(NCC(c1ccco1)N1CCN(c2ccccc2)CC1)C(=O)NC1CCCC1 (stereo not given) 4.87%
CCCCCN(C(=O)CCC(=O)OCc1cccc(C)c1)c1c(N)n(CCCC)c(=O)[nH]c1=O 5.1%
O=C(CSc1nnc(COc2ccccc2)n1-c1ccccc1)c1cccs1 15.1%
CCOC(=O)c1nc(C)nc(Sc2n[nH]c(-c3ccccc3)n2)c1C 9.53%
C/C(=N/OCC(=O)Nc1ccccc1)c1cccs1 6.14%
CCCCc1ccc(NC(=O)CN(C)CC(=O)Nc2ccccc2Cl)cc1 11.5%
O=c1cc(-c2ccc(Cl)c(Cl)c2)[nH][nH]1 8.61%
CCCCC(=O)N1C/C=C\C(c2ccc(OC)cc2)N(Cc2ccc(F)cc2)C(=O)C1 (stereo not given) 8.3%
COc1cc(/C=N/Nc2ccc(C(F)(F)F)cn2)cc(OC)c1O 13%
Cc1ncc(CO)c(/C=N/Nc2ccc(C(F)(F)F)cn2)c1O 61.5%
COc1ccc(/C=N/Nc2ncc(C(F)(F)F)cc2Cl)cc1OC -7.93%
O=C(O)c1ccc(/C=N/Nc2ccc(C(F)(F)F)cn2)cc1 13.8%
O=[N+]([O-])c1ccc(NN=Cc2ccc(O)cc2O)nc1 24.6%
FC(F)(F)c1ccc(N/N=C/c2cccnc2)nc1 4.55%
Cc1cccc(C(CC(=O)O)NC(=O)C(F)(F)F)c1 (stereo not given) 2.11%
C=CCN(CC=C)CCCOc1ccc(C)cc1OC 14.4%
Cc1ccc(NS(=O)(=O)c2ccc3c(c2)NC(=O)C(C)C(=O)N3)cc1C (stereo not given) -6.55%
CCC(Oc1ccccc1C)C(=O)N1CCCN(C)CC1 (stereo not given) 3.47%
COc1cc(-c2nc3cccc(C)n3c2NCC2CCCO2)ccc1O (stereo not given) -43.9%
Cc1cccc(C)c1Nc1c(-c2ccc(N3CCOCC3)cc2)nc2cnccn12 13.6%
CCOc1cc(-c2nc3ccccn3c2NCC2CCCO2)ccc1O (stereo not given) -4.32%
COc1ccc(OC)c(/C=N/c2c(-c3ccc(O)c(OC)c3)nc3ccccn23)c1 4.63%
COc1cc(-c2nc3cnccn3c2Nc2ccc3c(c2)OCCO3)ccc1O 15.7%
COc1cc(-c2nc3cnccn3c2NC(C)(C)CC(C)(C)C)ccc1O 17%
COc1cc(-c2nc3ccccn3c2/N=C/c2cccc(OC)c2O)ccc1O 10.6%
Cc1ccc2nc(-c3ccccc3O)c(Nc3ccc4c(c3)OCCO4)n2c1 11.2%
O=C1CC2(CCCC2)C(=O)N1c1ccc(S(=O)(=O)NCC2CC2)cc1Cl 5.71%
COc1ccc(OCc2nnc(SC3CCOC3=O)n2-c2ccccc2)cc1 (stereo not given) 11.2%
c1nnc(-c2ccc3c(c2)OCO3)o1 12.3%
CC(C)(C)C(=O)NCc1ccc(C(=O)CSc2nnc(C3CC3)n2C2CC2)s1 8.51%
C[C@]12C(=O)N(c3cccc(Cl)c3)C(=O)N1[C@@H]1c3ccccc3OC[C@@H]1[C@H]2c1ccccc1 6.88%
CCOC(=O)Cc1csc(SCC(=O)NC2CCS(=O)(=O)C2)n1 (stereo not given) 0.45%
Cc1cc(-c2ccc(Cl)cc2)n2nc(N)nc2n1 8.73%
COc1ccc(C/C(N)=N/OC(C)=O)cc1OC 7.14%
COc1cc(-c2nc3cnccn3c2Nc2ccccc2)ccc1O 30.3%
COc1cc(-c2nc3cnccn3c2Nc2ccc(C(C)C)cc2)ccc1O 21.9%
CCOC(=O)C(C)Sc1nc(-c2ccccc2)nc2ccccc12 (stereo not given) -2.03%
ON=C1CCCC2CCCCC12 (stereo not given) -2.9%
CC(C)CNC(=O)CC(c1ccccc1)c1c(O)ccc2ccccc12 (stereo not given) 10.5%
CC(C)CC(=O)NC(c1ccccc1)c1c(O)ccc2ccccc12 (stereo not given) 7.84%
CN(Cc1ccccc1F)C(=O)CN1c2cccc3cccc(c23)S1(=O)=O 6.24%
COc1cccc(CNC(=O)CCS(=O)(=O)c2ccc3c(c2)NC(=O)CO3)c1 12.4%
CCCn1c(SCC(=O)NNC(=O)c2ccccc2)nnc1-c1cccnc1 12.3%
O=C(NCCO)c1cc2ccccc2c(=O)s1 6.83%
COc1ccc2cc(C(=O)Nc3ccc(Cl)cc3)sc(=O)c2c1OC 7.43%
COc1ccc2cc(C(=O)Nc3ccc(F)cc3)sc(=O)c2c1OC 0.7%
O=C(Nc1ccccc1)c1cc2ccccc2c(=O)s1 -4.83%
CCN1C(=O)[C@H]2[C@H]3CN=C(SCc4ccc(C(=O)OC)cc4)N3[C@@](Cc3ccccc3)(C(=O)OC)[C@H]2C1=O 11.1%
COC(=O)C(Cc1c[nH]c2ccccc12)NC(=O)c1cccc(S(=O)(=O)N2CCCCC2)c1 (stereo not given) 2.63%
CCOC(=O)c1ccc(NC(=O)C(=O)NCC2(c3ccc(OC)cc3)CCOCC2)cc1 15.5%
CC(C(=O)Nc1ccc(Cl)cc1)N1C(=O)NC2(CCCC2)C1=O (stereo not given) 3.21%
CCN(CC(=O)NCc1ccc(F)cc1)C(=O)CN1CCN(c2cc(Cl)ccc2C)CC1 4.22%

Source: PubChem BioAssay AID624330 (Southern Research Specialized Biocontainment Screening …, 2012)
